According to PubChem BioAssay:
The source made the active and inactive calls.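 Rule for the calls, unless noted: active = fluorescence slope after compound addition differing from the mean of all screened samples at 99.7% confidence, in either direction; inactive = the rest.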

Experiments:
[1] = inhibitors of TNFa-induced NFkB p65 translocation, primary screen, imaging, HUVEC, MLSMR starter and 10KST1 sets (AID 438;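 active = inhibition above 20% together with a positive visual image hit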;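 note: compound added about 3h40 before a 20 min TNFalpha stimulation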;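 for inhibition: signal is the nuclear over cytoplasmic p65 intensity ratio per well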); conditions: HUVEC TNFa-induced p65 nuclear translocation; cell count: measured here: nuclei count (cytotoxicity indicator), at 2.08 µM; inhibition: at 2 µM, stronger effect = higher value, 0% TNFa-plus-vehicle, 100% no-TNFa wells
[2] = reduction of polyQ htt aggregates in cells – imaging, exon1htt(103Q)mCFP cells, high-content imaging, primary screen (AID 483;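 active = visual image review flags a hit and inhibition of aggregation exceeds 20%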;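 note: compound exposure lasted 3 days before fixation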;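 for nuclei count: percent of the per-plate median nuclei count of sample wells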); conditions: exon1htt(103Q)mCFP cell line, aggregate imaging, at 2 µM; inhibition of aggregation: stronger effect = higher value; nuclei count: measured here: cell count, toxicity
[3] = endothelial E-selectin expression blockers – imaging, HUVEC, immunofluorescence, MLSMR starter and 10KST1 sets, primary screen (AID 487;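 active = visually confirmed hit in the image check and inhibition above 20%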;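 for inhibition: signal is fraction of cell area covered by stained E-selectin grains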;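 for nuclei count: 100% = median nuclei count of all wells on the same plate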); conditions: HUVEC TNFalpha-induced E-selectin immunofluorescence imaging, at 2 µM; inhibition: stronger effect = higher value; nuclei count: measured here: cell number, toxicity
[4] = target: Voltage-gated potassium channel subunit beta-2 (Rattus norvegicus) (UniProt P62483); assay: inhibitors of rat Kvbeta2 reductase activity – biochemical, NADPH fluorescence, primary screen (AID 622;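 active = fluorescence slope higher than the sample average by over 3 SD, cut at about -0.22 in these data, passing the limit was not always enough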;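 note: slope of raw intensity against log time taken from 70 to 1610 s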); conditions: recombinant KvBeta, 4-cyanobenzaldehyde reduction, at 10 µM, stronger effect = higher value
[5] = target: Voltage-gated potassium channel subunit beta-2 (Rattus norvegicus) (UniProt P62483); assay: enhancers of rat Kvbeta2 NADPH turnover – biochemical, NADPH fluorescence, primary screen (AID 623;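 active = NADPH fluorescence slope more negative than the mean of all samples by about 3 SD, 99.7% confidence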;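 note: fluorescence intensity change per second fitted from 20 to 320 s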); conditions: Recombinant KvBeta, NADPH fluorescence decrease slope, 10 min; at 10 µM; stronger effect = lower value
[6] = target: Alpha-2C adrenergic receptor (Homo sapiens) (UniProt P18825); assay: compounds altering alpha2C-coupled GIRK flux – cell-based, HEK293 alpha2C/GIRK1/2, thallium flux, primary screen (AID 624); conditions: thallium flux BTC fluorescence, at 10 µM, actives lie on both sides;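 note: slope of fluorescence ratio to pre-addition baseline per second over 15 to 24 s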
[7] = blockers of RIG-like receptor reporter activation – cell-based, Sendai virus stimulus, luciferase, 10K MLSCN set, TLR/RLR signaling modifier project, primary screen (AID 602276;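 active = inhibition at or above 50% at 10 µM; inactive = inhibition below 50%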;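 note: firefly luciferase from ISG56 promoter only with Renilla not read in this screen; 0% = Sendai virus plus DMSO and 100% = medium plus DMSO without virus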); conditions: HEK293 RL24 IRF3 luciferase reporter, at 10 µM, stronger effect = higher value
[8] = TLR3 IRF3 reporter activation blockers – cell-based, poly I:C stimulus, luciferase, 10K MLSCN set, primary screen (AID 602277;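 active = inhibition of the reporter signal at or above 50%; inactive = inhibition below 50%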); conditions: HEK293-TLR3 RL24 IRF3 luciferase reporter, at 10 µM, stronger effect = higher value

Alpha-2C adrenergic receptor (Homo sapiens), sequence (P18825 whole entry, looked up): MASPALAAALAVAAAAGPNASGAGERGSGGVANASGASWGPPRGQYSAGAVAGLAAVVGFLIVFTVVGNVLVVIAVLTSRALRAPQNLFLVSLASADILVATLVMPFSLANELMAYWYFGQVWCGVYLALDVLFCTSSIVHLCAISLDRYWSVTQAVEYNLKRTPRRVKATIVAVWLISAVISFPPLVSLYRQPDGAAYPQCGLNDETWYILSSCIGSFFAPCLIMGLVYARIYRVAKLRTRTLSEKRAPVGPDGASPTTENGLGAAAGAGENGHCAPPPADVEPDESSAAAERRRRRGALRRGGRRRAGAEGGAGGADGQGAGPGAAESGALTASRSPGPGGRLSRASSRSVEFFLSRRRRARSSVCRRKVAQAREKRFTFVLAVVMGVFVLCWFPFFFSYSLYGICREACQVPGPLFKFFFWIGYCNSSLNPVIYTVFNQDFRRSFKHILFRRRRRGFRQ
Voltage-gated potassium channel subunit beta-2 (Rattus norvegicus), sequence (P62483 whole entry, looked up): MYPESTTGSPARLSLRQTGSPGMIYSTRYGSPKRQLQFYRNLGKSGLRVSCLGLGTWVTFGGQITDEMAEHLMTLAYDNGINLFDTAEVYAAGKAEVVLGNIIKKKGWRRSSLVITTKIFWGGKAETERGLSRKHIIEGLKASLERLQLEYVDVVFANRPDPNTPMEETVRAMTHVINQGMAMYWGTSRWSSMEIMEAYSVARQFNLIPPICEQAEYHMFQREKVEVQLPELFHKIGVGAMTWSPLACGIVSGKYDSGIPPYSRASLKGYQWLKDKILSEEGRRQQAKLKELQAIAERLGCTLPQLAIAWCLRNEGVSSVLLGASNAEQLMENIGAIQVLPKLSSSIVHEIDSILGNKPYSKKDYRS

Row | Compound | cell count [1] | inhibition [1] | inhibition of aggregation [2] | nuclei count [2] [%] | inhibition [3] | nuclei count [3] [%] | fluorescence slope [4] | NADPH fluorescence slope [5] | slope [6] | inhibition [7] | inhibition [8]
1 | CC(=O)c1ccccc1Oc1nc(CN2CCOCC2)nc2scc(-c3cccs3)c12 | 330 | -5.7% (inactive) | 13.6% (inactive) | 99.2 | -50.4% (inactive) | 109 | -0.478 (inactive) | -1.8e-05 (inactive) | 0.00384 (inactive) | 7.86% (inactive) | 37.7% (inactive)
2 | CCc1ccccc1NC(=O)c1ccoc1C | 399 | 2.4% (inactive) | 0.7% (inactive) | 97.9 | -12.3% (inactive) | 99.5 | -0.493 (inactive) | -5.8e-05 (inactive) | 0.00456 (inactive) | 13.9% (inactive) | 17.6% (inactive)
3 | Cc1ccc(S(=O)(=O)N2CCN(S(=O)(=O)N(C)C)CC2)cc1 | 362 | 4.3% (inactive) | -29.3% (inactive) | 101 | 8.9% (inactive) | 111 | -0.518 (inactive) | -1.8e-06 (inactive) | 0.00563 (inactive) | 12.1% (inactive) | 15.4% (inactive)
4 | COc1cccc(NC(=O)C2CCCN(S(=O)(=O)c3cccc4cccnc34)C2)c1 (stereo unspecified) | 604 | -1.7% (inactive) | 25.4% (inactive) | 90.7 | -62.8% (inactive) | 106 | -0.559 (inactive) | -2e-05 (inactive) | 0.00606 (inactive) | 2% (inactive) | 23.1% (inactive)
5 | CCOC(=O)c1ccc(Oc2cc(C)nc(SC)n2)cc1 | 484 | 10.1% (inactive) | 13.3% (inactive) | 117 | -192% (inactive) | 134 | -0.47 (inactive) | -9.6e-06 (inactive) | 0.00614 (inactive) | 15.8% (inactive) | 19.9% (inactive)
6 | CCCCOc1ccccc1C1C(C(N)=O)=C(C)Nc2nnnn21 (stereo unspecified) | 279 | -4.7% (inactive) | 0.7% (inactive) | 88.7 | -56% (inactive) | 97.9 | -0.459 (inactive) | 2.7e-05 (inactive) | 0.0066 (inactive) | 17.4% (inactive) | 27.7% (inactive)
7 | Clc1ccc(C2Nc3ccccc3-n3cccc32)cc1 (stereo unspecified) | 637 | -1.6% (inactive) | 8.6% (inactive) | 109 | -44.3% (inactive) | 104 | -0.301 (inactive) | 2.7e-06 (inactive) | 0.00628 (inactive) | 5.43% (inactive) | 18.8% (inactive)
8 | COc1ccc(CNC(=O)c2cnc3n(c2=O)CCS3)cc1 | 591 | -6.4% (inactive) | 15.6% (inactive) | 97.2 | 15.6% (inactive) | 95.7 | -0.369 (inactive) | 4e-05 (inactive) | 0.00542 (inactive) | 10.9% (inactive) | 29.1% (inactive)
9 | O=C(Sc1nnnn1C1CCCCC1)c1cccs1 | 242 | 13.8% (inactive) | 7.4% (inactive) | 91.3 | -291% (inactive) | 129 | -0.317 (inactive) | 1.5e-05 (inactive) | 0.00618 (inactive) | 15.9% (inactive) | 13.5% (inactive)
10 | Cc1cc(C)nc(SCC(=O)Nc2ncc3c(n2)CCCC3=O)n1 | 188 | -8.6% (inactive) | 10.1% (inactive) | 98.6 | -9.1% (inactive) | 85.2 | -0.622 (inactive) | -1.1e-05 (inactive) | 0.00766 (inactive) | 6.63% (inactive) | 11.4% (inactive)
11 | c1ccc2c(Cn3ccnc3)c[nH]c2c1 | 410 | 6.5% (inactive) | -17.6% (inactive) | 90 | -12.3% (inactive) | 96.2 | -0.414 (inactive) | -0.000163 (inactive) | 0.00685 (inactive) | 6.54% (inactive) | 38.9% (inactive)
12 | CCC1C(=O)N=C(SCC(=O)Nc2cccc3ccccc23)NC1=O (stereo unspecified) | 393 | -4% (inactive) | 3.1% (inactive) | 101 | -41.3% (inactive) | 119 | -0.564 (inactive) | -4.5e-05 (inactive) | 0.00593 (inactive) | -15.6% (inactive) | 0.719% (inactive)
13 | CCOC(=O)C1CCN(c2c(N(C)Cc3ccco3)c(=O)c2=O)CC1 | 789 | 0.9% (inactive) | 3.8% (inactive) | 103 | -33.1% (inactive) | 114 | -0.576 (inactive) | -2.6e-05 (inactive) | 0.00601 (inactive) | 5.07% (inactive) | 22.7% (inactive)
14 | COc1ccc(S(=O)(=O)Nc2cc(C)on2)cc1OC | 455 | 6.5% (inactive) | -7.8% (inactive) | 109 | -171% (inactive) | 136 | -0.523 (inactive) | 9.2e-06 (inactive) | 0.00556 (inactive) | 7.69% (inactive) | 12.8% (inactive)
15 | Cc1ccc(-c2noc(CCC(=O)NC3CCCc4ccccc43)n2)cc1 (stereo unspecified) | 377 | -2% (inactive) | 5.2% (inactive) | 108 | -27.6% (inactive) | 85.8 | -0.411 (inactive) | -3.2e-05 (inactive) | 0.00255 (inactive) | 19.1% (inactive) | 18.8% (inactive)
16 | Cc1cc(C)c2c(CC(=O)NCc3ccco3)coc2c1 | 262 | 5.7% (inactive) | 23.9% (inactive) | 74.9 | 34.3% (inactive) | 60.6 | -0.324 (inactive) | 4e-05 (inactive) | 0.00608 (inactive) | 10.9% (inactive) | 21.2% (inactive)
17 | COCCOC(=O)c1[nH]c2c(c1C)C(=O)CC(c1ccco1)C2 (stereo unspecified) | 930 | 12.1% (inactive) | -345% (inactive) | 2.7 | -169% (inactive) | 95.8 | -0.568 (inactive) | -6.8e-06 (inactive) | 0.00646 (inactive) | 14.2% (inactive) | 77.7% (active)
18 | CC(CCc1ccccc1)NC(=O)C1CCCN(c2nnc(-n3cccc3)s2)C1 (stereo unspecified) | 585 | 5.8% (inactive) | -2.5% (inactive) | 99.3 | -42.8% (inactive) | 102 | -0.57 (inactive) | -3.2e-05 (inactive) | 0.00444 (inactive) | 8.13% (inactive) | 18.5% (inactive)
19 | O=C1c2ccccc2S(=O)(=O)N1CC(O)Cn1c2ccccc2c2ccccc21 (stereo unspecified) | 397 | 1% (inactive) | 8.8% (inactive) | 105 | -121% (inactive) | 118 | -0.421 (inactive) | -4.3e-05 (inactive) | 0.00434 (inactive) | 5.13% (inactive) | 30.2% (inactive)
20 | O=C(Nc1ccc2c(c1)OCO2)C(c1ccc(Cl)cc1)N1CCN(C(=O)c2ccco2)CC1 (stereo unspecified) | 359 | -2.1% (inactive) | -23.2% (inactive) | 102 | -43.9% (inactive) | 110 | -0.47 (inactive) | -3.7e-05 (inactive) | 0.00661 (inactive) | 20.6% (inactive) | 28.1% (inactive)
21 | CCOC(=O)c1[nH]c2ccccc2c1NC(=O)C(CC)CC | 689 | -10.7% (inactive) | -18.7% (inactive) | 118 | -11% (inactive) | 107 | -0.466 (inactive) | -3.3e-05 (inactive) | 0.00668 (inactive) | 12.4% (inactive) | 40.3% (inactive)
22 | CCC1CCCCN1C(=O)Cn1c(C(=O)OC)cc2sc(Cl)cc21 (stereo unspecified) | 505 | -11.3% (inactive) | -19.4% (inactive) | 107 | 7.9% (inactive) | 94.4 | -0.388 (inactive) | -2e-05 (inactive) | 0.00448 (inactive) | 9.78% (inactive) | 34.6% (inactive)
23 | O=C(c1cnc2n(c1=O)CCS2)N1CCc2ccccc21 | 529 | 9.1% (inactive) | -15.5% (inactive) | 114 | -39.6% (inactive) | 114 | -0.51 (inactive) | 4.8e-06 (inactive) | 0.00669 (inactive) | 14.9% (inactive) | 27% (inactive)
24 | COc1cccc(C(=O)Nc2cc(C)c3c(=O)oc4ccccc4c3n2)c1 | 526 | 0.3% (inactive) | 9.3% (inactive) | 93.9 | -0.1% (inactive) | 92.8 | -0.429 (inactive) | -3.7e-05 (inactive) | 0.00602 (inactive) | 10.3% (inactive) | 22.2% (inactive)
25 | CCOC(=O)c1ccc(NC(=O)CSc2n[nH]c(-c3ccncc3)n2)cc1 | 590 | -1.9% (inactive) | 7.2% (inactive) | 99.9 | -26.4% (inactive) | 110 | -0.592 (inactive) | -3.8e-05 (inactive) | 0.00612 (inactive) | -5.95% (inactive) | -15.4% (inactive)
26 | CCOc1cc(C(=O)NCc2nnc(SCC(=O)OC)n2C)cc(OCC)c1OCC | 291 | 10% (inactive) | 17% (inactive) | 55.3 | 1.2% (inactive) | 101 | -0.337 (inactive) | -1.2e-05 (inactive) | 0.00327 (inactive) | 10.7% (inactive) | 16% (inactive)
